Assay results reported in PMC4336329 (PLoS ONE, 2015).
About 14,000 (4.5%) of roughly 310,000 compounds showed an effect of 50% or more. The effect is printed as a negative number. The full list was thinned out, with strong results kept by preference.

The compounds below were run against human ether-à-go-go-related gene (hERG) potassium channel (human, UniProt Q12809) (assay: primary screen, population patch clamp on CHO cells stably expressing hERG; higher = less effect of the substance).
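Also: peak tail current of the secondary pulse compared with the same well before compound.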

Chain of human ether-à-go-go-related gene (hERG) potassium channel (Q12809 whole entry, looked up): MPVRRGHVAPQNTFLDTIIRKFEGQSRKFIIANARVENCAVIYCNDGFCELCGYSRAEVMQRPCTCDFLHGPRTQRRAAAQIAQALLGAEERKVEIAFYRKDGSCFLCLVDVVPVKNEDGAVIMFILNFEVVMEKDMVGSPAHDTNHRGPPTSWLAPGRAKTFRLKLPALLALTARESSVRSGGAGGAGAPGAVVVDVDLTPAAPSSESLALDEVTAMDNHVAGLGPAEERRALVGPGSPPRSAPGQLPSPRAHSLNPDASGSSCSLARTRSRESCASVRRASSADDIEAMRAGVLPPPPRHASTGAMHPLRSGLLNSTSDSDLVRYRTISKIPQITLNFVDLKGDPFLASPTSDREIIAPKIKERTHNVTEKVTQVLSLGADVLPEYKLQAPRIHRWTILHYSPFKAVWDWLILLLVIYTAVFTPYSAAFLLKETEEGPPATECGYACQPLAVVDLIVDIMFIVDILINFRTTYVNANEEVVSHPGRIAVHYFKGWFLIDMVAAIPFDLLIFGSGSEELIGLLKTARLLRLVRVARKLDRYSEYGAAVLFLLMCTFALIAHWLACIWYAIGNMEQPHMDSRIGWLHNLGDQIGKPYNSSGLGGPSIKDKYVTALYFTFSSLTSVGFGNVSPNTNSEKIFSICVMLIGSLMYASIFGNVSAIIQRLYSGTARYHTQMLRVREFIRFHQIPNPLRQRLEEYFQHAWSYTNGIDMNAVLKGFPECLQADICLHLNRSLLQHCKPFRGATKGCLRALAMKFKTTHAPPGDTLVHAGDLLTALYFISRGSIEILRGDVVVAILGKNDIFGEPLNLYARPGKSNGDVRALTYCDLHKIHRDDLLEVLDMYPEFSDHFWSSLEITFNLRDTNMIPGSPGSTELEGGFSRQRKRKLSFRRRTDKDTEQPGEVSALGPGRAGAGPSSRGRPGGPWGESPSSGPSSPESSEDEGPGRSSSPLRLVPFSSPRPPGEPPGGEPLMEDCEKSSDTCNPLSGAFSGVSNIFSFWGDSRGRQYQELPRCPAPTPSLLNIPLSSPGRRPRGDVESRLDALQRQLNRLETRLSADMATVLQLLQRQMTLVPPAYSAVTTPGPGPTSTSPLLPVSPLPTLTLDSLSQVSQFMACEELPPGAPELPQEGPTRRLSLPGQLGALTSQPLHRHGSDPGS

Row | Compound | hERG current change (%, negative = inhibition) at 10uM
1 | CN(C)CCNc1ccc(Cl)cc1[N+](=O)[O-] | -18.7%
2 | COc1ccc(CCC(=O)NCCS(=O)(=O)N2CCN(c3ccccc3F)CC2)cc1 | -63.2%
3 | O=C(CSc1nc2ccsc2c(=O)n1Cc1ccccc1)NCC1CCCO1 (stereo not shown) | -25.7%
4 | COc1ccc(CCC(=O)NCCS(=O)(=O)N2CCN(c3ccc(OC)cc3)CC2)cc1 | 7.57%
5 | Cc1cc(C)c2sc(N(CCCN(C)C)C(=O)c3ccc(S(=O)(=O)N4CCc5ccccc5C4)cc3)nc2c1.Cl | 4.44%
6 | CCOC(=O)N1CCN(C(=O)CCn2c(=S)[nH]c3cc(OCC)c(OCC)cc3c2=O)CC1 | -7.21%
7 | O=C(NCCCN1CCOCC1)c1csc2c1CCCC2 | -7.57%
8 | COC(=O)[C@@]1(Cc2ccc(F)cc2)[C@H]2c3cc(C(=O)N(C)C)n(Cc4ccccc4)c3C[C@H]2CN1C(=O)c1ccccc1 | -13.3%
9 | CCCS(=O)(=O)N1CCN(Cc2ccc([N+](=O)[O-])cc2)CC1.O=C(O)C(=O)O | -51.9%
10 | Cc1c(NC(=O)C2(C)CCCCC2)c(=O)n(-c2ccccc2)n1C | 6.22%
11 | N/C(CS(=O)(=O)c1ccc(F)cc1)=N\O | 11.8%
12 | O=C(OCc1cc(-c2ccccc2)no1)c1ccc2ccccc2n1 | 12.2%
13 | CCOC(=O)N1CCC(N2Cc3cccc(C(=O)NCc4ccccc4OC)c3C2=O)CC1 | -71.2%
14 | COc1ccc(C(=O)NC(=S)NCc2cccnc2)cc1Br | -23.9%
15 | O=C(CSc1nnc(-c2ccccc2Br)o1)Nc1cccc2ccccc12 | 5.79%
16 | Cc1cc(C)cc(N(CC(=O)Nc2ccc(Br)cc2)S(=O)(=O)c2c(C)[nH]c(=O)[nH]c2=O)c1 | -76.4%
17 | CCOCCCNC(=O)C(c1ccc(Cl)cc1)N1CCN(C(=O)c2ccco2)CC1 (stereo not shown) | -0.366%
18 | Cl.O=C(CN1CCCC1)N1c2ccccc2Sc2ccc(Cl)cc21 | 0.273%
19 | Cc1ccc(NC(=O)CSc2nnc(-c3ccco3)o2)cc1 | 2.91%
20 | CC1Cc2ccccc2N1C(=O)c1ccc(Br)o1 (stereo not shown) | -13.1%
21 | CCOc1ccc(CN2CCN(C3CCC3)CC2CCO)cc1 (stereo not shown) | -19.2%
22 | Cc1c(C(=O)NCc2ccccn2)sc2nc(-c3ccc(F)cc3)cn12 | -10.2%
23 | COC(=O)c1ccc(OCC(O)CN2CCN(CC(O)COc3ccc(C(=O)OC)cc3)CC2)cc1 (stereo not shown) | -72.9%
24 | N#Cc1ccc(-c2ccc(Cl)cc2)nc1SCC(=O)c1cccc(Cl)c1 | 28.9%
25 | CC1CN(c2ccc([N+](=O)[O-])cc2C(=O)N2CCOCC2)CC(C)N1 (stereo not shown) | -9.17%
26 | COC(=O)N/N=C/c1c[nH]c2ccccc12 | 14.5%
27 | Cc1cccc(N2CCN(C(=O)CCS(=O)(=O)c3ccc4c(c3)oc(=O)n4C)CC2)c1C | -51.2%
28 | CNCC(O)CN1CCN(c2ccccc2OC)CC1.Cl (stereo not shown) | 12.7%

Row | Compound | hERG current change (%, negative = inhibition) at 10uM
29 | COc1cc(C(=O)Nc2ccc3c(c2)Cc2ccccc2-3)cc(OC)c1OC | 0.538%
30 | C=CCn1c(COc2ccc(Cl)cc2)nnc1SCC(=O)N1CC(=O)Nc2ccccc21 | -63.5%
31 | CC(=O)N1Cc2cc(N)ccc2Oc2ccccc21 | 9.9%
32 | CCC(C)NC(=O)C1CCC(CNS(=O)(=O)c2ccc3c(c2)N(C(C)=O)CCO3)CC1 (stereo not shown) | 6.84%
33 | CCOc1ccc(C(=O)NCCNC(=O)c2ccc(OCC)cc2)cc1 | 9.15%
34 | COc1cc2ccccc2cc1C(=O)Nc1ccccc1N1CCCC1 | -4.16%
35 | COC(=O)C1=C(c2ccc(OC(F)(F)F)cc2)C[C@@H]2CC[C@H]1N2C(=O)N1CCC(O)CC1 | -36.2%
36 | CC1CCCCN1S(=O)(=O)c1ccc(C(=O)Nc2nnc(-c3ccco3)o2)cc1 (stereo not shown) | -2.35%
37 | CC(C)C(=O)N1CCC(n2nccc2NC(=O)CCc2ccccc2)CC1 | 18.7%
38 | CCNC(=O)/C(=C/c1cccc([N+](=O)[O-])c1)NC(=O)c1ccc(C)cc1 | -58.1%
39 | COc1ccc(OC)c(/C=C/C(=O)OCC(=O)NCc2cccs2)c1 | 17.8%
40 | COc1ccccc1NC(=O)C(=O)NCC(c1ccco1)N1CCc2ccccc21 (stereo not shown) | -1.64%
41 | Cc1ccc(SCC2=NN(c3nc(C)cc(C)n3)C(=O)C2)cc1 | -16%
42 | COc1ccc(N(CC(=O)N2CCc3ccccc3C2)S(=O)(=O)c2ccccc2)cc1 | -32.1%
43 | COc1ccc(S(=O)(=O)Nc2ccccc2C(N)=O)cc1OC | 10.1%
44 | O=C(NCCN1CCOCC1)c1cccc(NS(=O)(=O)c2ccc(Br)cc2)c1 | -34.3%
45 | CN(CC(=O)Nc1ccc(F)c(F)c1F)C(=O)C1CSC2(C)CCC(=O)N12 (stereo not shown) | -5.92%
46 | Cc1cc(C)n2c(=S)[nH]nc2n1 | 19.6%
47 | O=C(NCC1CCCO1)C1CCN(S(=O)(=O)c2cc(Cl)ccc2Cl)CC1 (stereo not shown) | -19%
48 | CCn1c(C(=O)N2CCc3ccccc3C2)cc2sccc21 | -3.24%
49 | O=C(c1ccco1)N1CCN(c2ncnc3scc(-c4ccccc4)c23)CC1 | -64.5%
50 | Cc1cccc(-n2cc(CN(C)Cc3nccn3C)c(-c3cccc(F)c3)n2)c1 | -6.01%
51 | CCOC(=O)Nc1cccc(C(=O)O)c1 | 8.63%
52 | N#Cc1ccc(OCC(=O)N2CCN(C(=O)c3ccco3)CC2)cc1 | -71%
53 | O=C(C[n+]1cc(-c2ccccc2)n2c1CCC2)Nc1nc(-c2ccccc2)cs1.[Cl-] | -35.1%
54 | O=C(c1cccc(Cl)c1)N1CCN(Cc2ccc3c(c2)OCO3)CC1 | -16.6%
55 | CS(=O)(=O)N1CCN(c2ccnc3cc(Cl)ccc23)CC1 | -78.6%
